# In article PMC7862700, “An all-to-all approach to the identification of sequence-specific readers for epigenetic DNA modifications on cytosine”:
# What was measured:
# Assay in all cases: DAPPL (digital affinity profiling via proximity ligation, sequencing); 10 mM Tris-HCl pH 7.5, 50 mM NaCl, 1 mM DTT, 4% glycerol, room temperature, 30 min; GST-TFs on glutathione beads, 16-mer random dsDNA library, 0.1% formaldehyde crosslink after washing; high values mean tight binding
# FEV = target: T1, FEV (Homo sapiens, UniProt Q99581 1-238); conditions: protein: recombinant; tags: N-terminal GST; dsDNA, one strand shown
# T1 sequence: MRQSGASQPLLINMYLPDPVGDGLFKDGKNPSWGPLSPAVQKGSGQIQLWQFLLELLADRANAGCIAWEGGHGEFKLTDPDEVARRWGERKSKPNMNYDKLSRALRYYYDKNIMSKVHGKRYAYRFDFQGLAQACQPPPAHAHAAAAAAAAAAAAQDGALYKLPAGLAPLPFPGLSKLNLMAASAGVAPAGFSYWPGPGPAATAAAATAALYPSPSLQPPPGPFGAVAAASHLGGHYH
# Procedure, shortened: (§1)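 Human transcription factors were made in yeast as GST fusions, captured on glutathione beads and barcoded with DNA. With a tag-only sample included, the pool was incubated with 200 nmole of a random double-stranded 16-mer DNA library in Tris/NaCl/DTT/glycerol buffer at room temperature for 30 min, then crosslinked with 0.1% formaldehyde after washing, ligated by proximity, amplified and sequenced. For binding signal, each hexamer's read frequency for a factor is divided by its frequency for the tag-only sample.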
# ETV5 = ETV5 (Homo sapiens, UniProt P41161 1-510); conditions: protein: recombinant; tags: N-terminal GST; dsDNA, one strand shown
# Sequence of ETV5 (P41161 whole entry): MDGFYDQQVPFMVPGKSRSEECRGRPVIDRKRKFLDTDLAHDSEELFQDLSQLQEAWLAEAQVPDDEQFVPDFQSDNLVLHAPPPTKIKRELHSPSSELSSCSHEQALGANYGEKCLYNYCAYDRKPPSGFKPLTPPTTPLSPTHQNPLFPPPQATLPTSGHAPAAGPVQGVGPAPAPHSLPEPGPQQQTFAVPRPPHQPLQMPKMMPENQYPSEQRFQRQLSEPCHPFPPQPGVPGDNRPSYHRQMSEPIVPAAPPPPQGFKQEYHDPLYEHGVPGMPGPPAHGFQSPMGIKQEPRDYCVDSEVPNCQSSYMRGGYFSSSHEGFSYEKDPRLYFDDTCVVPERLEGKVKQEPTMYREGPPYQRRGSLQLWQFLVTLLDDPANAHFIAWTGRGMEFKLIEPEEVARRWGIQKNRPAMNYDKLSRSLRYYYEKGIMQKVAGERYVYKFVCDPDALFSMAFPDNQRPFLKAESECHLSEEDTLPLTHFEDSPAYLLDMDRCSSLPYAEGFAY
# Procedure, shortened: as §1
# HSF1 = HSF1 (Homo sapiens, UniProt Q00613 1-529); conditions: protein: recombinant; tags: N-terminal GST; chain copies: 3; dsDNA, one strand shown
# Sequence of HSF1 (Q00613 whole entry): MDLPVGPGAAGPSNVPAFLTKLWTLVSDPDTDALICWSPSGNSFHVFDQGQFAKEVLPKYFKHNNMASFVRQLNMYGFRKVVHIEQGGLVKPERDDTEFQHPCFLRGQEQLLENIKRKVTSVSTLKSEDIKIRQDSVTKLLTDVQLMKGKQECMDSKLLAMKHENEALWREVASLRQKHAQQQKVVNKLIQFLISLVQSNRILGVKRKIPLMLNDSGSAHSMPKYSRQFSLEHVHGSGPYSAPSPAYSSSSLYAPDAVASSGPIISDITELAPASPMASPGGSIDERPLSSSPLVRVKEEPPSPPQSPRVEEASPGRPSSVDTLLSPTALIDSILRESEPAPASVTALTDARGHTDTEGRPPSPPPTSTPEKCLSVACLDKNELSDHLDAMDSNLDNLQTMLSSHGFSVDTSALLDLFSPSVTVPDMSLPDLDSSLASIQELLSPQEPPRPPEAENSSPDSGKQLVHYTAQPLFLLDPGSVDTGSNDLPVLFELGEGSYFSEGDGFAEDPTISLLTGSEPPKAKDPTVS
# Procedure, shortened: as §1
# SPIC = target: T2, SPIC (Homo sapiens, UniProt Q8N5J4 1-248); conditions: protein: recombinant; tags: N-terminal GST; dsDNA, one strand shown
# T2 sequence: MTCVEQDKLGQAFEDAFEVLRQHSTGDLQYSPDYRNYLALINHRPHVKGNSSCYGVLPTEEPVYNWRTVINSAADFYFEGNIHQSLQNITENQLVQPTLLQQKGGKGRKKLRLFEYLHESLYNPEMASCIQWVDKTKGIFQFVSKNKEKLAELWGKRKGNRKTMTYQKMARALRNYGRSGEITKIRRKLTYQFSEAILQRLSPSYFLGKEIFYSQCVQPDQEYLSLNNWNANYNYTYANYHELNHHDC
# Procedure, shortened: as §1
# ELF4 = ELF4 (Homo sapiens, UniProt Q99607 1-663); conditions: protein: recombinant; tags: N-terminal GST; dsDNA, one strand shown
# Sequence of ELF4 (Q99607 whole entry): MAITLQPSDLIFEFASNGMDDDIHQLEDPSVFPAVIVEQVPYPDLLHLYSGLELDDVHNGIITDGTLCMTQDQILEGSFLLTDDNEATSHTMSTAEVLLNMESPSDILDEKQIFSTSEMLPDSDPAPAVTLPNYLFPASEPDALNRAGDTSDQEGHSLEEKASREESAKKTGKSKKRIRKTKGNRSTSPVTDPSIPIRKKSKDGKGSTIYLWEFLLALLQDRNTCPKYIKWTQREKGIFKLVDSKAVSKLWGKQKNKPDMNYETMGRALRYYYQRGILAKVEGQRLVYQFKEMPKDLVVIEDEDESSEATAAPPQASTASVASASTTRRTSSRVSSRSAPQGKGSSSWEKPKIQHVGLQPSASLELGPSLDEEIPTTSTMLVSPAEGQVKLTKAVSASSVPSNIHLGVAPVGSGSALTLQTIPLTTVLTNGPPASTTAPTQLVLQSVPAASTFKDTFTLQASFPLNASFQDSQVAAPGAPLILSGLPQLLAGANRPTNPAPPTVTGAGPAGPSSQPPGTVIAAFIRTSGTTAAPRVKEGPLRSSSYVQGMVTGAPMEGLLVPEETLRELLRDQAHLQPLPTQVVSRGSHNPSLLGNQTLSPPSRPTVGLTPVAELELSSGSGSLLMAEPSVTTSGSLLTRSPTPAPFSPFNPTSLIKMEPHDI
# Procedure, shortened: as §1
# ELK4 = target: T3, ELK4 (Homo sapiens, UniProt P28324-2 1-405); conditions: protein: recombinant; tags: N-terminal GST; dsDNA, one strand shown
# T3 sequence: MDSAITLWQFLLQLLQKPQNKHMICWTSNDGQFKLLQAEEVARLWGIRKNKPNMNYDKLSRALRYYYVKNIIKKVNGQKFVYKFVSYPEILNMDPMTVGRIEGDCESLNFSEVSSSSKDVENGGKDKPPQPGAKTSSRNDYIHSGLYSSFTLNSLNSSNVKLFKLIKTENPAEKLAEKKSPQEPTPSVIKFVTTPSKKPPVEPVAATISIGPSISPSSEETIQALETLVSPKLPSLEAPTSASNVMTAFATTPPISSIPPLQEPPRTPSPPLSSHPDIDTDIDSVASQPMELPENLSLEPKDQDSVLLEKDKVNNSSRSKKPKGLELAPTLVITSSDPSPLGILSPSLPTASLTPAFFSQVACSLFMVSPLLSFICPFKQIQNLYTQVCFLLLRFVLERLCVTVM
# Procedure, shortened: as §1
# ETV2 = target: T4, ETV2 (Homo sapiens, UniProt O00321 1-342); conditions: protein: recombinant; tags: N-terminal GST; dsDNA, one strand shown
# T4 sequence: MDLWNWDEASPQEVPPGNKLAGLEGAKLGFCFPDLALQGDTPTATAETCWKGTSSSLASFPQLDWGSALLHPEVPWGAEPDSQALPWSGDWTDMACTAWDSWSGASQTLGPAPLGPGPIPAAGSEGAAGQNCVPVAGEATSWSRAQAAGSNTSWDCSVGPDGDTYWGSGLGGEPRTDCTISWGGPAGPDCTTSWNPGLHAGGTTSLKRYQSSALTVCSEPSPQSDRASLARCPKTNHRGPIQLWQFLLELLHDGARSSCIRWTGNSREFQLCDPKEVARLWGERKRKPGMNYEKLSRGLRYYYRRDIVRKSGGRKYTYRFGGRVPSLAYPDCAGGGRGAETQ
# Procedure, shortened: as §1
# ELF3 = target: T5, ELF3 (Homo sapiens, UniProt P78545 1-371); conditions: protein: recombinant; tags: N-terminal GST; dsDNA, one strand shown
# T5 sequence: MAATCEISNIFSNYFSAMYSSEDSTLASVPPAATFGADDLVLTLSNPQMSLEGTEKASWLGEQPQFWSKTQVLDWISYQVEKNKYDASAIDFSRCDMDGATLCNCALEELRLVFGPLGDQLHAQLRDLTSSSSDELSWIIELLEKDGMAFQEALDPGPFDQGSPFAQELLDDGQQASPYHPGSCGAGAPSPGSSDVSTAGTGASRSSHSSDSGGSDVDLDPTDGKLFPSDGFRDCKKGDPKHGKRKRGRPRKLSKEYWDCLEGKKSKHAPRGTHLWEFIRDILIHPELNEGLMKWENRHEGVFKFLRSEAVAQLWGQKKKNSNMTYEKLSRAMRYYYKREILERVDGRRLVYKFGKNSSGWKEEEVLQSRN
# Procedure, shortened: as §1
# CRX = CRX (Homo sapiens, UniProt O43186 1-299); conditions: protein: recombinant; tags: N-terminal GST; dsDNA, one strand shown
# Sequence of CRX (O43186 whole entry): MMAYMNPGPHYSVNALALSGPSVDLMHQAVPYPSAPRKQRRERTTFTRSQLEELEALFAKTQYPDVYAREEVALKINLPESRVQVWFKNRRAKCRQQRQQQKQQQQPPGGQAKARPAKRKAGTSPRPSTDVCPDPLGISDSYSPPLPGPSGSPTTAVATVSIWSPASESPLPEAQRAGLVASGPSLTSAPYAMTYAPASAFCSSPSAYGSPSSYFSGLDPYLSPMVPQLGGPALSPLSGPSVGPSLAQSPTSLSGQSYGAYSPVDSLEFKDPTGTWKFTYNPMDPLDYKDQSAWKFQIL
# Procedure, shortened: as §1
# ETV1 = ETV1 (Homo sapiens, UniProt P50549 1-477); conditions: protein: recombinant; tags: N-terminal GST; dsDNA, one strand shown
# Sequence of ETV1 (P50549 whole entry): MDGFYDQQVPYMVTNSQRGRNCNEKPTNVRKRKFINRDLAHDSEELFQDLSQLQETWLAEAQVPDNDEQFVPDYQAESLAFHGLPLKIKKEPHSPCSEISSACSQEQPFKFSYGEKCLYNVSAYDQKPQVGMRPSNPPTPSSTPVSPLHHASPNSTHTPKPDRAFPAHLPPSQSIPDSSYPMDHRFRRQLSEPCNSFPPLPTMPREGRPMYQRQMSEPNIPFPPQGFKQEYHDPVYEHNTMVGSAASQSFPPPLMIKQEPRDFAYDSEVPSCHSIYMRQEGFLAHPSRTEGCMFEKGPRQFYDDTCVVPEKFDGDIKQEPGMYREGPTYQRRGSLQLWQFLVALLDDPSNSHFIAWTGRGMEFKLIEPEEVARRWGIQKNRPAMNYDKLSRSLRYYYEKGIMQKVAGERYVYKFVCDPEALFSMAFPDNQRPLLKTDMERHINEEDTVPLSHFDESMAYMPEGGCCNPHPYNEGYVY
# Procedure, shortened: as §1
sequence,measurement,setting,value
ATTCCG,binding signal,FEV,"1.79 fold enrichment (6-mer frequency, TF over GST control)"
same,binding signal,ETV5,"1.97 fold enrichment (6-mer frequency, TF over GST control)"
same,binding signal,HSF1,"1.52 fold enrichment (6-mer frequency, TF over GST control)"
same,binding signal,SPIC,"1.82 fold enrichment (6-mer frequency, TF over GST control)"
same,binding signal,ELF4,"1.61 fold enrichment (6-mer frequency, TF over GST control)"
same,binding signal,ELK4,"1.54 fold enrichment (6-mer frequency, TF over GST control)"
same,binding signal,ETV2,"1.79 fold enrichment (6-mer frequency, TF over GST control)"
same,binding signal,ELF3,"1.78 fold enrichment (6-mer frequency, TF over GST control)"
same,binding signal,CRX,"1.27 fold enrichment (6-mer frequency, TF over GST control)"
same,binding signal,ETV1,"1.81 fold enrichment (6-mer frequency, TF over GST control)"
